Bioassay records from PubChem BioAssay.
TIM10 inh – inhibits growth of TIM10 yeast strain; hit rate 1.4% among 330,000; inhibition, % at 10 µM; S. cerevisiae TIM10 strain growth, BacTiter-Glo luminescence, 24 h;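 active = inhibition of 40% or more at the single tested concentration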;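 also: wild-type TIM10 isogenic control strain grown at permissive 25 °C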
PfHsp90 yeast 2 – reduces growth (ATP signal) of yeast expressing P. falciparum Hsp90 | S. cerevisiae expressing PfHsp90, BacTiter-Glo ATP, 48 h; yeast lacking PDR1 and PDR3 efflux regulators | AID 504621 | inhibition, % at 9.4 µM | hit rate 0.32% among 310,000;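 active = every replicate shows inhibition above about 80%, whatever the replicate mean, limit read from the data; inconclusive = mean inhibition reaches the set limit but some replicate falls short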;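 also: 0% = DMSO neutral controls and 100% = 20 µM radicicol positive controls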
tim23-1 inh – growth inhibitors of tim23-1 mutant yeast; hit rate 1.3% among 330,000; S. cerevisiae tim23-1 growth, BacTiter-Glo luminescence, 24 h; inhibition, % at 20 µM;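 active = growth inhibition of the mutant yeast at or above 50%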;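 also: temperature-sensitive mutant grown at 25 °C; plate controls were DMSO-treated mutant yeast for no effect and medium wells lacking yeast for full effect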
tim10-1 inh – growth inhibitors of tim10-1 mutant yeast; S. cerevisiae tim10-1 ts strain growth, BacTiter-Glo, 24 h; inhibition, % at 20 µM; hit rate 2.2% among 330,000; AID 463190;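 active = inhibition of at least 40%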;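 also: mutant grown at 25 °C; 0% = DMSO wells with yeast and 100% = wells holding no yeast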
Calb FLC – affects C. albicans growth with fluconazole. C. albicans CaCi-2 (fluconazole-resistant clinical isolate) + fluconazole, Alamar Blue growth, 48 h. growth inhibition, % (concentration not given with the values). hit rate 0.57% among 300,000;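 active = growth inhibition above about 58% in most replicates, limit read from the data, passing the limit was not always enough; inconclusive = exactly half the replicates above a set limit; inactive = most replicates below a set limit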;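 also: all wells also contain fluconazole at 8 µg/ml as a sub-toxic cotreatment; 0% = median of DMSO wells and 100% = median of geldanamycin control wells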
SKKanGAS inh – inhibitors of SKKanGAS S. pyogenes growth in kanamycin (SK-promoter or general growth effect); BacTiter-Glo, 6 h; inhibition, % at 7.5 µM; hit rate 1.3% among 300,000;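 active = mean replicate score, as percent of positive control median, at least 50; inconclusive = mean below 50 but one replicate at or above 50; inactive = mean and every replicate below 50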;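 also: strain carries kanamycin resistance gene driven by streptokinase promoter and grows in 40 µg/ml kanamycin; loss of luminescence reflects streptokinase promoter inhibition or plain growth inhibition; 0% = median of DMSO wells and 100% = positive control at its reference dose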
An asterisk follows results filed as active; ? = inconclusive; . = no result given. Shown are actives, neighbours in structure and some others; about 4.7% of the full set was active somewhere.

SMILES	TIM10 inh	PfHsp90 yeast 2	tim23-1 inh	tim10-1 inh	Calb FLC	SKKanGAS inh
CC(OC(=O)/C=C/c1cccs1)C(=O)Nc1ccc(C(N)=O)cc1 (stereo unspecified)	-1.3	1.2	-5.7	-4.3	.	.
Cc1sc2nc(C3CC3)nc(SCC(=O)NCc3ccco3)c2c1C	-43.6	84.0*	18.6	12.3	0.7	4.8
CCCCC1S/C(=N/N=C/c2ccco2)NC1=O (stereo unspecified)	0.7	-6.5	14.5	31.7	99.9*	-4.6
CC1=CC(=O)C=C(C)C1=NOS(=O)(=O)c1ccccc1	.	106.5*	.	.	5.2	-1.5
CC[C@H]1OC(=O)[C@H](C)[C@@H](O[C@H]2C[C@@](C)(OC)[C@@H](O)[C@H](C)O2)[C@H](C)[C@@H](O[C@@H]2O[C@H](C)C[C@H](N(C)C)[C@H]2O)[C@](C)(O)C[C@@H](C)CN(C)[C@H](C)[C@@H](O)[C@]1(C)O	5.2	-19.0	-14.8	6.0	.	110.5*
Cc1ccccc1N(C(=O)CNC(=O)c1ccco1)C(C(=O)NC1CCCC1)c1ccncc1 (stereo unspecified)	-9.8	-0.5	3.0	-5.2	-8.0	14.8
CCCCCCCCOC(=O)/C=C/c1c(C)[nH]c(=O)[nH]c1=O	2.0	-53.5	0.0	-12.0	-3.4	64.1*
Cc1cccc(C(=O)NC(C(=O)Nc2nc(-c3ccccn3)cs2)C(C)C)c1 (stereo unspecified)	5.9	6.1	17.4	17.7	22.4	91.4*
CCOC(=O)C1=NN(C(=O)c2cccc(Br)c2)C(O)(C(C)(C)C)C1 (stereo unspecified)	19.6	.	36.3	23.8	-13.3	89.9*
CCOc1cc(CNC(=O)CCCn2c(=O)c3cccn3c3cccnc32)cc(OCC)c1OCC	6.9	-5.2	13.7	16.9	-0.3	-6.3
CN(C)c1ccc(C(=O)Nc2nnc(-c3ccc(Cl)cc3)o2)cc1	16.9	-67.0	6.8	3.0	9.6	90.8*
CCN(C(=O)CO/N=C/c1ccc(OC)cc1OC)c1c(N)n(Cc2ccccc2)c(=O)[nH]c1=O	8.8	-1.3	-0.6	-1.1	.	.
CC(C)(C)c1ccc(-c2noc(-c3ccc4c(c3)CCO4)n2)cc1	16.2	9.1	5.3	34.6	0.6	82.4*
O=C(COC(=O)c1cc([N+](=O)[O-])ccc1N1CCOCC1)Nc1cccc(F)c1	-16.8	3.9	2.8	5.9	9.9	-7.7
O=C(O)c1cc(-c2ccc(O)cc2)on1	15.8	7.9	5.2	7.5	100.5*	-4.5
C/C(=N\NC(=S)NC1CCCCC1)c1ccc(C#N)cc1	27.9	-40.9	23.3	28.3	6.8	-3.8
COCCOC(=O)c1c(C)nc(SCC(=O)Nc2cccc3ccccc23)c(C#N)c1-c1ccco1	9.0	1.5	16.7	33.1	5.1	50.0*
O=C(c1cc(COc2ccc(F)c(F)c2)on1)N1CCN(C/C=C/c2ccccc2)CC1	38.0	17.0	29.7	20.6	-9.7	9.9
O=C(N/N=C/c1cc([N+](=O)[O-])ccc1Cl)c1cc(-c2ccccc2)nc2ccccc12	-21.0	-38.6	-2.9	-9.1	2.9	-4.7
N#CCCn1c(=O)n(CCC#N)c2ccccc21	-9.5	-3.1	3.4	10.1	0.8	.
CC(C)CN(C(=O)COc1ccc(-c2nnco2)cc1)C1CCS(=O)(=O)C1 (stereo unspecified)	5.8	-12.5	-14.6	-8.6	4.6	61.1*
COC(=O)N/N=C/c1ccc(-c2cccc(Cl)c2)o1	6.6	16.3	20.4	-32.5	?	-13.3
Cc1cc(N2CCOCC2)n2nc(C)c(-c3ccccc3)c2n1	6.5	-116.8	38.2	29.1	.	.
O=S(=O)(NCc1ccccc1)c1ccc(Cl)cc1	27.5	-26.6	35.1	30.6	-5.5	6.5
COC(=O)CCCCCCCCCC[N+]1(C)CCCCC1	3.2	1.0	2.8	9.6	2.4	3.6
SMILES	TIM10 inh	PfHsp90 yeast 2	tim23-1 inh	tim10-1 inh	Calb FLC	SKKanGAS inh
O=C(CNc1cccc2ccccc12)N/N=C/c1ccc(OC(=O)/C=C/c2ccco2)cc1	.	6.6	.	.	0.5	1.1
COc1ccc(-c2n[nH]c(C(F)(F)F)c2-c2cc3ccccc3o2)c(O)c1	17.1	73.3	-127.5	16.0	16.7	98.9*
Cc1cc(C)c(C)c(S(=O)(=O)N2CCC(C(=O)NNC(=O)c3ccccc3O)CC2)c1C	-7.6	-6.6	18.5	10.5	?	60.8*
Cc1ccc(S(=O)(=O)NC(=O)Nc2ccc(N(C)C)cc2)cc1	7.9	10.3	13.2	14.2	87.2*	12.5
Cc1ccc2nc3n(c(=O)c2c1)-c1ccccc1C(=O)NC3Cc1ccccc1 (stereo unspecified)	11.3	.	13.6	13.3	.	.
C=CCn1c(COc2ccccc2)nnc1SC(C)C(=O)N/N=C/c1cc(Cl)ccc1O (stereo unspecified)	38.1	-12.9	43.5	39.8	2.0	104.6*
Cc1ccc(C(=O)Nc2nnc(-c3ccco3)o2)cc1C	24.9	-13.0	11.1	39.0	-14.7	?
CCOC(=O)c1sc(=NC(=O)c2cccc(OC)c2)n(C)c1C	12.6	.	13.7	15.1	0.2	-8.6
CN(C)c1ccc(C(=O)NNC(=O)c2ccc(Cl)cc2)cc1	-25.5	14.1	-2.8	-34.4	0.4	49.5
c1ccc(-c2nnc(-c3c[nH]c4ccccc34)nc2-c2ccccc2)cc1	17.7	-48.0	29.1	24.5	6.3	64.9*
O=C(Nc1nnc(-c2ccncc2)o1)c1ccc2ccccc2c1	-7.4	-30.3	3.1	4.4	90.1*	77.8*
CCCCNCCS(=O)(=O)NCc1ccc(OC)cc1	.	17.2	.	.	.	.
Cn1cc(/C=C/c2cc[n+](C)cc2)c2cc(Cl)ccc21	.	6.5	.	.	81.5*	-1.6
COc1cccc2c1C(=O)c1c(O)c3c(c(O)c1C2=O)CC(O)(C(=O)CO)CC3OC1CC(N(C)C)C(O)C(C)O1 (stereo unspecified)	.	105.7*	.	.	.	.
N#CCc1ccc(NC(=O)/C=C/c2ccc([N+](=O)[O-])o2)cc1	.	2.1	.	.	97.0*	3.5
O=C(CCN1CCN(c2ccccc2)CC1)N/N=C/c1ccc(O)c(O)c1O	.	-2.2	.	.	113.8*	-3.6
COc1cc(-c2c(NC(=O)c3ccco3)oc3ccccc3c2=O)cc(OC)c1OC	4.4	4.4	2.4	-6.6	44.4	0.8
CC(C)NC(=O)C(c1ccc(F)cc1)N(C(=O)CCC(=O)Nc1ccccn1)c1cccc(F)c1 (stereo unspecified)	13.0	3.7	3.8	-3.4	-1.9	0.4
CC(=O)Nc1c(-c2ccccc2)c2cc(Br)ccc2[nH]c1=O	-4.3	-4.6	7.6	7.5	-2.6	-3.1
CCCOc1ccc(/C=C/c2c([N+](=O)[O-])c(=O)n(C)c(=O)n2C)cc1	3.9	-10.9	-9.1	-0.7	6.0	50.4*
CCOC(=O)c1cnc2ccccc2c1NCCO	-3.5	1.2	12.8	14.0	-10.2	-0.7
O=c1c(Cl)c(NCCCO)cnn1-c1nc2ccccc2[nH]1	-13.0	36.5	18.1	-34.3	77.8*	5.2
C=CCNc1nc(N)c([N+](=O)[O-])c(Nc2cccc(Cl)c2)n1	16.3	-13.3	21.2	22.4	3.2	9.0
CCCc1cc(=O)oc2cc(C)cc(OC(C)C(=O)NCCCn3ccnc3)c12 (stereo unspecified)	2.1	6.3	1.1	12.1	1.6	-1.1
